Compound activity (PubChem)
Tau FP inhib = tau fibrillization inhibition (FP). P10636. K18 P301L tau heparin fibrillization, Alexa594 FP, 6 h. Potency, µM (top dose mostly 57.7 µM), for inactives: top-dose activity, negative = inhibition, hits mostly inhibitors. 280,000 compounds, 0.39% hits; also: potency is read from the fitted curve at half-maximal effect; nearly all actives have a fitted effect of over 55% in size
Target sequence (P10636 561-689 P618L limits assumed): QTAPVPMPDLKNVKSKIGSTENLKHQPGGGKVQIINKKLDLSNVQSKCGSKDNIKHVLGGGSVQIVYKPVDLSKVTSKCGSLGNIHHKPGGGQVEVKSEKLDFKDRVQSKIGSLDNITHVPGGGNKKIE
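Human tau K18 […] P301L fragment, 15 uM unlabeled plus 0.24 uM Alexa 594-labeled tau (final), with compound and 20 uM heparin in 100 mM sodium acetate pH 7; 6 hr at 37 C, then Alexa 594 FP read.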
Tau fluor cs = counter-screen for tau fibril formation inhibitors | 280,000 compounds, 0.93% hits | Potency, µM (top dose mostly 57.7 µM), inactives show at the highest dose activity change, negative = decrease | AID 1463 | tau K18 P301L Alexa594 fluorescence, heparin fibrillization; also: potency is read from the fitted curve at half-maximal effect; nearly all actives have a fitted effect of over 55% in size
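Human K18 P301L tau (15 uM unlabeled plus 0.24 uM Alexa 594-labeled, final) in 100 mM sodium acetate pH 7 was mixed with compound and 20 uM heparin and incubated 6 hr at 37 C.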
FBPA coupling cs = counter-screen for Giardia aldolase inhibitors: coupling enzyme system; activity change, negative = inhibition, % at 58.2 µM, hits read low; 290,000 compounds, 0.67% hits; coupling enzyme system counterscreen, AmpLite Red fluorescence; in the data active = activity change below about -30%
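Coupling enzymes only (glyceraldehyde-3-phosphate) + compound, at 57.5 uM final, 10 min RT; add substrate/coupling/AmpLite Red mix, 20 min RT; fluorescence ex 525/em 598 nm. Actives flag coupling-system interference.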
Tau ThT inhib = inhibitors of human tau fibril formation, thioflavin T binding; Potency, µM (doses to about 57.4 µM), for the others: at the top dose activity, negative = inhibition, usual class: inhibitors; 270,000 compounds, 2.1% hits; recombinant tau K18 P301L (four-repeat tau fragment), heparin-induced fibrillization, ThT fluorescence; P10636; AID 1460; also: potency is read from the fitted curve at half-maximal effect; nearly all actives have a fitted effect of over 55% in size
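Heparin-induced (20 uM) aggregation of recombinant human K18 P301L tau, 15 uM unlabeled with 0.24 uM labeled, pH 7 acetate buffer, 6 hr at 37 C with compound. Fibrils quantified by 30 uM ThT fluorescence after 1 hr ambient incubation.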
Sfp PPTase inh = Sfp phosphopantetheinyl transferase inhibition. Q9F4F7. Biochemical Sfp PPTase activity, qHTS. Potency, µM, without a hit: largest response in the series, negative = inhibition, usual class: inhibitors. 310,000 compounds, 3.5% hits. AID 1490;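 also: the enzyme is Sfp with the accession as filed and its product quenches rhodamine fluorescence; potency is read from the fitted curve at half-maximal effect; 0% = enzyme reaction without inhibitor and -100% = no enzyme wells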
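Fluorescence-quenching assay: 15 nM Sfp-PPTase preincubated 15 min at room temperature with compound, then 5 uM rhodamine-CoA and 12.5 uM BHQ-2-labelled YbbR peptide added. Fluorescence (ex 525/em 598 nm) read at start and after 30 min; difference gives rate.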
Starred values were filed as active, the others as inactive; [ ] = remark or other dose. This is a sample that favours compounds with a hit; in the whole collection about 5.2% have one here. Unless noted, calls follow the shape of the dose curve; as a rule, active = well fitted curve in the direction sought with a large enough effect; inconclusive = small, poorly fitted or top-dose-only effect, or another doubt; inactive = no such curve, though single readings can be large; an effect the other way counts as inactive or inconclusive. Unless noted, % is scaled to controls: 0 for no effect and ±100 for the full control effect.

Cc1nc(N2C(=O)c3oc4ccccc4c(=O)c3C2c2ccccc2F)sc1C (stereo unspecified) was read as Tau FP inhib -4%, Tau fluor cs -10% and Tau ThT inhib -8%.
`O=c1c2ccccc2oc2cc(O)c(C3COCC(CO)C(O)C(O)C3O)c(O)c12` (stereo unspecified) gave Tau FP inhib -1%, Tau fluor cs -19%, FBPA coupling cs 0, Tau ThT inhib -15% and Sfp PPTase inh 79µM*.
`COc1cc(OC)c(NC(=O)Nc2cccc(OCc3cc(=O)n4ccccc4n3)c2)cc1Cl` gave Tau FP inhib 8%, Tau fluor cs 6.3µM*[quencher] and Tau ThT inhib inconclusive.
`Cc1cc(/C=C2\SC(=S)NC2=O)c(C)[nH]1` gave Tau FP inhib 3%, Tau fluor cs inconclusive, FBPA coupling cs 1, Tau ThT inhib 16µM* and Sfp PPTase inh -13%.
Screening Cc1ccc2c(c1)c1c(n2C)C(C(N)=O)CCC1 (stereo unspecified) returned Tau FP inhib -6%, Tau fluor cs -3%, FBPA coupling cs 0, Tau ThT inhib -13% and Sfp PPTase inh -5%.
COc1ccc(-c2cc(-c3cccs3)c(C#N)c(SCC(=O)NCc3ccco3)n2)cc1 was read as Tau FP inhib -15%, Tau fluor cs -9%, FBPA coupling cs -2, Tau ThT inhib -7% and Sfp PPTase inh 56µM*.
Screening CN1CCN(C(=S)NC(=O)c2ccc(S(=O)(=O)N3CCOCC3)cc2)CC1 returned Tau FP inhib -2%, Tau fluor cs 7%, FBPA coupling cs 1, Tau ThT inhib 2% and Sfp PPTase inh 45µM*.
Screening CCCCCCCCCCCCCCC(F)C(=O)O (stereo unspecified) returned Tau FP inhib inconclusive, Tau fluor cs -4%, FBPA coupling cs 2, Tau ThT inhib -9% and Sfp PPTase inh 23%.
Screening Cc1ccc(CNC(=O)Cn2c(=O)n(-c3ccc(C)c(F)c3)c(=O)c3sc4ccccc4c32)cc1 returned Tau FP inhib -15%, Tau fluor cs 6% and Tau ThT inhib 9%.
`COc1ccc(S(=O)(=O)Cc2ccc(C(=O)NCc3ccccn3)o2)cc1` gave Tau FP inhib 1%, Tau fluor cs -11%, FBPA coupling cs 3, Tau ThT inhib -15% and Sfp PPTase inh 11%.
`Cc1ccc(Nc2nc(N)c([N+](=O)[O-])c(NCc3ccco3)n2)cc1C` gave Tau FP inhib inconclusive, Tau fluor cs 28µM*[quencher], FBPA coupling cs 2, Tau ThT inhib 16µM* and Sfp PPTase inh -7%.
O=c1c(-c2ccccc2)nc2cnc(N3CCOCC3)nc2n1Cc1ccc(F)cc1 was read as FBPA coupling cs 2 and Sfp PPTase inh 7%.
`O=C1NC(=O)C(Cc2ccc(OCCN3COc4ccccc4C3=O)cc2)S1` (stereo unspecified) gave FBPA coupling cs 2 and Sfp PPTase inh 4%.
`CCOC(=O)/C(C#N)=C/c1ccc(OC(=O)c2ccccn2)cc1` gave Tau FP inhib 0%, Tau fluor cs 21%, FBPA coupling cs 0, Tau ThT inhib inconclusive and Sfp PPTase inh 50µM*.
`COc1ccc(S(=O)(=O)Nc2ccc3c(c2)OCO3)cc1` gave Tau FP inhib inconclusive, Tau fluor cs -18%, FBPA coupling cs 0, Tau ThT inhib -14% and Sfp PPTase inh -4%.
`O=C(O)C(Cc1ccccc1)N1C(=O)/C(=C/c2cccnc2)SC1=S` (stereo unspecified) gave Tau FP inhib -18%, Tau fluor cs -8%, FBPA coupling cs 9, Tau ThT inhib inconclusive and Sfp PPTase inh 79µM*.
`COc1ccc(Nc2cc(C(=O)NCc3ccccc3)c3ccccc3n2)c(OC)c1` gave Tau FP inhib inconclusive, Tau fluor cs 7.9µM*[quencher] and Tau ThT inhib inconclusive.
Cc1ccc(C)c(NC(=O)CSc2c3c(nc4ccc(Cl)cc24)CCCC3)c1 was read as Tau FP inhib -5%, Tau fluor cs -17% and Tau ThT inhib inconclusive.
`Cc1ccc2nc(-c3ccc(Br)o3)oc(=O)c2c1` gave Tau FP inhib 0%, Tau fluor cs -2%, FBPA coupling cs -3, Tau ThT inhib -14% and Sfp PPTase inh 12%.
For CSc1oc(-c2ccco2)nc1S(=O)(=O)c1ccc(F)cc1 the results were Tau FP inhib -3%, Tau fluor cs -17%, FBPA coupling cs -7, Tau ThT inhib -16% and Sfp PPTase inh 79µM*.
`Cc1c2cnn(-c3ccccc3)c(=O)c2c(C)n1CC(=O)NCc1ccccc1Br` gave Tau FP inhib -2%, Tau fluor cs -8% and Tau ThT inhib 4%.
`COc1ccc(N2C(=O)CC(Sc3n[nH]c(-c4ccccc4)n3)C2=O)cc1` (stereo unspecified) gave Tau FP inhib 10%, Tau fluor cs -14%, FBPA coupling cs 0, Tau ThT inhib inconclusive and Sfp PPTase inh 35µM*.
COc1ccc(C(=O)NCCCN2CCOCC2)cc1 was read as FBPA coupling cs 0 and Sfp PPTase inh 5%.
Screening Cc1ccc(/C=C/C2=Cc3c(sc(NC(=O)CSc4n[nH]c(N)n4)c3C#N)C(C)(C)C2)o1 returned Tau FP inhib inconclusive, Tau fluor cs -28%, FBPA coupling cs -2, Tau ThT inhib inconclusive and Sfp PPTase inh 2.5µM*.
For CCOCCCn1c(=N)c(C(=O)NC2CCCCC2)cc2c(=O)n3ccccc3nc21 the results were Tau FP inhib 0%, Tau fluor cs -3% and Tau ThT inhib -3%.
For COc1ccc(NC(=O)Nc2nnc(-c3ccccc3SCc3ccccc3)s2)cc1 the results were Tau FP inhib inconclusive, Tau fluor cs 3.5µM*[quencher], FBPA coupling cs 0, Tau ThT inhib -6% and Sfp PPTase inh -13%.
Screening Cn1c(C(=O)NCCN2CCc3ccccc3C2)cc2c(=O)n(C)c3ccccc3c21 returned Tau FP inhib -3%, Tau fluor cs -6%, FBPA coupling cs -30*, Tau ThT inhib inconclusive and Sfp PPTase inh -3%.
For CCOC(=O)c1c(S(=O)(=O)N2CCCC(C(=O)Nc3cccc(Cl)c3)C2)c(C)n(C)c1C (stereo unspecified) the results were Tau FP inhib 5%, Tau fluor cs 3% and Tau ThT inhib 12%.
C[C@H](NC(=O)/C(C#N)=C/c1ccc(O)c(O)c1)c1ccccc1 was read as Tau FP inhib -13%, Tau fluor cs inconclusive, FBPA coupling cs 2, Tau ThT inhib inconclusive and Sfp PPTase inh inconclusive.
Screening O=C(Cn1nnc(-c2ccccc2)n1)N/N=C/c1cccc([N+](=O)[O-])c1O returned Tau FP inhib 11%, Tau fluor cs -2%, FBPA coupling cs 1, Tau ThT inhib 10µM* and Sfp PPTase inh 4%.
